In experiment [1] the target is T1, 3-phosphoinositide-dependent protein kinase 1 (Homo sapiens) (UniProt O15530).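 Further: values are mean inhibition of PDK1.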
T1 sequence (whole entry): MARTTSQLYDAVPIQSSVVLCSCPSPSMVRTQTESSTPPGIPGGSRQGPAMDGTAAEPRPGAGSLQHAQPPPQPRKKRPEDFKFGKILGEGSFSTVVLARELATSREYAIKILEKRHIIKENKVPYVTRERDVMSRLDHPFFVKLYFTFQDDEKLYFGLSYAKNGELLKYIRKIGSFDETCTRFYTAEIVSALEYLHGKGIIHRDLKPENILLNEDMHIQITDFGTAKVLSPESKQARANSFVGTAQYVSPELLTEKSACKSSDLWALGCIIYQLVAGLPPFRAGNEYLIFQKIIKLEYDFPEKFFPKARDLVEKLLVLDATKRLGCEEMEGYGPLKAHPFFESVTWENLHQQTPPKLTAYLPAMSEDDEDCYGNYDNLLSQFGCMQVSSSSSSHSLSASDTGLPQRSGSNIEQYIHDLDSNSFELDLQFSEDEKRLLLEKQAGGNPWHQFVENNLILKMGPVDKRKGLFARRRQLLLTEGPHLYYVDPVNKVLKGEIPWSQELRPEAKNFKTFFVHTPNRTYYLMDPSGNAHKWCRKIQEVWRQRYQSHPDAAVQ
The conditions noted are these: at 0.1 µM.

Experiment [2] has as its target cAMP-dependent protein kinase catalytic subunit alpha (Homo sapiens) (UniProt P17612). The note with it: at 0.1 µM.
The target is the same in experiment [3]. The conditions noted are these: at 1 µM.
Experiment [4] has as its target Protein kinase C alpha type (Homo sapiens) (UniProt P17252). The conditions noted are these: at 0.1 µM.
Experiment [5] has the same target. The conditions noted are these: at 1 µM.
In experiment [6] the target is Protein kinase C beta type (Homo sapiens) (UniProt P05771). The conditions noted are these: at 0.1 µM.
Experiment [7] has the same target. The note with it: at 1 µM.
Experiment [8] has as its target Protein kinase C eta type (Homo sapiens) (UniProt P24723). The conditions noted are these: at 0.1 µM.
Experiment [9] shares this target. The conditions noted are these: at 1 µM.
In experiment [10] the target is Protein kinase C gamma type (Homo sapiens) (UniProt P05129). The note with it: at 0.1 µM.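 Further: values are mean percent inhibition of PKC gamma.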

Molecules are shown by their SMILES.

Chain of Protein kinase C eta type (Homo sapiens) (P24723 whole entry): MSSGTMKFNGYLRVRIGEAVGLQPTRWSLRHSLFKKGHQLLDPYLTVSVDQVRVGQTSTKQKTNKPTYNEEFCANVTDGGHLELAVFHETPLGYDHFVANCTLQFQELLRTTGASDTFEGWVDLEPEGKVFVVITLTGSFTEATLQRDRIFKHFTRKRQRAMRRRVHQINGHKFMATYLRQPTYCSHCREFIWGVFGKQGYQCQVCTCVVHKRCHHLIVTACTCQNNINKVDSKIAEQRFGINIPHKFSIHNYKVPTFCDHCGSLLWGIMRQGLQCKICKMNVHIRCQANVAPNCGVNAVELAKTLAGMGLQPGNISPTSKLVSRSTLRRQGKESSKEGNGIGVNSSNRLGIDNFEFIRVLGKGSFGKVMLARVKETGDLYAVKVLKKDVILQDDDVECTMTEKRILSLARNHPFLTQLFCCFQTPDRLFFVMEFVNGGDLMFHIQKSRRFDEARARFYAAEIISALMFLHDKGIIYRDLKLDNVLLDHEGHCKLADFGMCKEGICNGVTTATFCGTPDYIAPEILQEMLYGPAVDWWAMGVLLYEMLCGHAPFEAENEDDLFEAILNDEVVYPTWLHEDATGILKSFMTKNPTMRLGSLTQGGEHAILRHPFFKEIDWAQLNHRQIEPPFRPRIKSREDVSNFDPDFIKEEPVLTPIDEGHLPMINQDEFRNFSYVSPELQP
Chain of Protein kinase C beta type (Homo sapiens) (P05771 2-671 limits assumed): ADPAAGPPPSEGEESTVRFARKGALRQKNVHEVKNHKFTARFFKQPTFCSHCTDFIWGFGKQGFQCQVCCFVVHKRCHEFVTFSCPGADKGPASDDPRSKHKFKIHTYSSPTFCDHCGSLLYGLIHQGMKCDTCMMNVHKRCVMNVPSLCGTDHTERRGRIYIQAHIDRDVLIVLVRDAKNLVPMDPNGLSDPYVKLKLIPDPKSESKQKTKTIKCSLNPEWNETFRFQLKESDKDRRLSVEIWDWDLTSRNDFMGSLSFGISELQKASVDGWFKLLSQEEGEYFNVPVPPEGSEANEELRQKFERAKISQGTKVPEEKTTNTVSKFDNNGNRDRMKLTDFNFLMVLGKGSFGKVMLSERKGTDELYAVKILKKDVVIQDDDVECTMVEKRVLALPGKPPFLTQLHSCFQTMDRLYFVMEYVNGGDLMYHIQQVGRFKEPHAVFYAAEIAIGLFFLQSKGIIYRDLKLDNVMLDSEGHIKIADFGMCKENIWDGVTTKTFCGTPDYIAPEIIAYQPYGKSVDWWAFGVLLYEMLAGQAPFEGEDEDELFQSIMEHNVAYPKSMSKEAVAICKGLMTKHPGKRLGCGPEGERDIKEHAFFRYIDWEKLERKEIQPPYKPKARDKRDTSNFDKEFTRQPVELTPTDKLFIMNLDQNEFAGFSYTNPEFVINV

One may read the inhibition as the drop in the measured response relative to a control, in per cent. In the case of `COc1ccc(-c2ccc3c(NC(=O)C4CC4)n[nH]c3n2)cc1`, the inhibition was -1.04% in experiment [1]; 1.31% in [2]; 1.22% in [3]; -0.95% in experiment [4]; -0.98% in [5]; -0.58% in experiment [6]. Further, the inhibition was 1.54% in experiment [7], 1.15% in [8], 1.68% in experiment [9] and 0.57% in experiment [10].
Turning to `Fc1ccc(-c2ncn(C3CCNCC3)c2-c2ccnc(Oc3ccc(Oc4ccccc4)cc3)n2)cc1`, the inhibition in [1] worked out at 0.03%; in experiment [2] it was 4.74%; in experiment [3] it was 24.9%; in experiment [4] it was 1.36%; in experiment [5], 4.49%; in experiment [6], 1.48%. Further, the inhibition in experiment [7] stood at 11.2%; in [8] it was 1.53%; in experiment [9] it was 5.81%; in experiment [10] it was 2.37%.
`O=C(Nc1n[nH]c2nc(-c3ccc(O)cc3)c(Br)cc12)C1CC1`: the inhibition in [1] stood at 5.57%; in experiment [2], 2.91%; in experiment [3] it was 5.49%; in experiment [4], 5.38%; in experiment [5], 36.9%; in experiment [6], 6.11%. Moreover, the inhibition in [7] was 36.5%; in [8], 6.81%; in experiment [9], 12.9%; in experiment [10], 12.7%.
In the case of `Fc1ccc(-c2ncn(C3CCNCC3)c2-c2ccnc(Oc3ccc(F)c(F)c3)n2)cc1`, the inhibition in [1] is 0.57%; in [2], -0.98%; in experiment [3], 9.25%; in experiment [4] it was -3.02%; in experiment [5] it was -0.82%; in experiment [6], -0.22%. Moreover, the inhibition was 3.21% in [7], 3.45% in experiment [8], 5.62% in [9] and 1.57% in experiment [10].
For the compound `NS(=O)(=O)c1ccc(Nc2cc(-c3ccc(O)c(F)c3)n[nH]2)cc1`, the inhibition in [1] is -2.08%; in experiment [2], -2.2%; in [3], -0.83%; in experiment [4] it was -0.97%; in experiment [5], 0.4%; in [6], -0.01%. Further, the inhibition in experiment [7] is 0.79%; in [8], -3.29%; in experiment [9] it was -5.2%; in [10], -3.75%.
Take `Cc1nnc(-c2ccc(C)c(-c3ccc(C(=O)NCc4ccc(Cl)cc4)cc3)c2)o1`: the inhibition in [1] is 1.14%; in [2] it was -1.01%; in [3], 0.62%; in [4] it was -3.05%; in experiment [5], -1.62%; in [6] it was 0.85%. Also, the inhibition in experiment [7] came out at 0.84%; in experiment [8], 6.52%; in experiment [9] it was 7.5%; in experiment [10], 2.61%.
Take `COc1cccc(-n2cnc3c(N/N=C/c4ccncc4)ncnc32)c1`: the inhibition in experiment [1] was 0.77%; in [2], -1.92%; in experiment [3], 0.18%; in experiment [4] it was -2.58%; in experiment [5], -3.28%; in experiment [6] it was 3.24%. Moreover, the inhibition in experiment [7] amounted to 5.82%; in [8] it was 3.47%; in [9], 0.69%; in experiment [10], 0.93%.
In the case of `NS(=O)(=O)c1ccc(N/N=C2\C(=O)Nc3ccc(C(=O)NCCCn4ccnc4)cc32)cc1`, the inhibition was determined as 3.57% in experiment [1]; 2.3% in [2]; 2.8% in experiment [3]; 0.48% in [4]; 3.66% in [5]; 0.75% in [6]. Further, the inhibition in experiment [7] amounted to 3.15%; in experiment [8], 3.58%; in [9], 4.66%; in experiment [10], 3.24%.
Consider `N#Cc1ccc(Oc2nccc(-c3c(-c4ccc(F)cc4)ncn3C3CCNCC3)n2)cc1`, for which the inhibition in [1] amounted to 8.47%; in experiment [2], 2.63%; in experiment [3] it was 5.75%; in experiment [4] it was 0.69%; in [5] it was 2.61%; in [6] it was 1.45%. Also, the inhibition is 2.93% in experiment [7], 6.05% in experiment [8], 5.43% in experiment [9] and 1.87% in experiment [10].
Consider `Fc1ccc(-c2c(-c3ccncc3)nc3n2CCS3)cc1`, for which the inhibition was 2.05% in experiment [1]; -0.65% in experiment [2]; 13.2% in experiment [3]; -2.65% in experiment [4]; -2.48% in [5]; 2.56% in experiment [6]. Further, the inhibition in experiment [7] is 15.9%; in [8] it was -2.42%; in experiment [9], 7.59%; in [10], 1%.
`O=C(NCC1CC1)c1ccc(-c2cccc(C(=O)NC3CC3)c2)cc1`: the inhibition is 0.6% in experiment [1]; 0.93% in experiment [2]; 0.36% in experiment [3]; 1.02% in [4]; 0.96% in experiment [5]; -0.06% in [6]. Further, the inhibition was -2% in experiment [7], 3.93% in experiment [8], -1.4% in [9] and 4.6% in [10].
Regarding `CCc1ccc(Oc2nccc(-c3c(-c4ccc(F)cc4)ncn3C3CCNCC3)n2)cc1`, the inhibition in [1] came to 1.58%; in experiment [2] it was 25.9%; in experiment [3], 75%; in experiment [4] it was 0.98%; in experiment [5], 7.86%; in [6], 3.94%. Further, the inhibition in experiment [7] is 14.9%; in experiment [8], 7.26%; in [9], 5.32%; in [10], -0.16%.
As for `FC(F)(F)c1cccc(Nc2nccc(-c3cnn4nc(-c5ccccc5)ccc34)n2)c1`, the inhibition in experiment [1] is -0.51%; in experiment [2], 1.63%; in [3], 0.52%; in [4] it was -0.27%; in [5], 0.87%; in [6], -0.86%. The inhibition was determined as 2.15% in experiment [7], 2.08% in experiment [8], 3.01% in [9] and 2.43% in experiment [10].
In the case of `O=C(Nc1n[nH]c2nc(-c3ccco3)ccc12)C1CC1`, the inhibition in experiment [1] is 2.58%; in experiment [2], 1.78%; in experiment [3], 4.07%; in [4], -0.2%; in experiment [5], 0.41%; in experiment [6] it was -0.22%. In addition, the inhibition in experiment [7] is -1.09%; in experiment [8] it was -0.3%; in [9], 1.42%; in experiment [10], -0.6%.
As for `COc1cc(C)c(N(C)C(=O)CN(C)C)cc1Nc1nc(Nc2cccc(F)c2C(N)=O)c2cc[nH]c2n1`, the inhibition is 3.26% in experiment [1]; -0.93% in experiment [2]; -3.21% in experiment [3]; -3% in experiment [4]; -2.59% in [5]; 1.6% in experiment [6]. For the same compound, the inhibition is -0.89% in experiment [7], 4.46% in experiment [8], 1.91% in experiment [9] and 2.63% in [10].
In the case of `NS(=O)(=O)c1ccc(N/N=C2\C(=O)Nc3ccc(-c4cnco4)cc32)cc1`, the inhibition is 2.95% in [1]; -3.28% in experiment [2]; -2.27% in experiment [3]; -4.06% in [4]; -1.84% in experiment [5]; 1.26% in experiment [6]. For the same compound, the inhibition in [7] was 0.36%; in [8], 3.38%; in experiment [9], 1.24%; in experiment [10], -1.13%.
Turning to `O=C1Nc2ccc(I)cc2C1=Cc1cc(Br)c(O)c(Br)c1`, the inhibition in [1] came out at 1.34%; in experiment [2], 2.28%; in [3] it was 2.5%; in experiment [4] it was 0.27%; in experiment [5] it was 0.59%; in experiment [6] it was 0.25%. Also, the inhibition was 1.41% in experiment [7], 5.57% in experiment [8], 2.17% in [9] and 2.32% in [10].

The values above are taken from ChEMBL document CHEMBL1961873, “Compounds: GSK PKIS; Assays: Nanosyn kinase panel” (2012).
